Among the data in PubChem BioAssay are growth inhibition, inhibition and outcome values, retold here.

The nature of test [1]: antimalarial activity against Dd2 strain (AID 2302;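 active = growth inhibition above 50% at the single 2 µM test dose, taken to imply half-maximal potency below 2 µM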;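 also: 0% = DMSO untreated growth and 100% = chloroquine plus artemisinin killed control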). The conditions noted are these: P. falciparum Dd2 in RBCs, LDH growth readout, 72 h; at 2 µM; hits give high values.
Test [2] is described as follows: HepG2 cytotoxicity, primary screen, cytotoxicity control for P. falciparum antimalarial project, cell-based, ATP luminescence (AID 2303;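 active = inhibition above 50%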;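 also: 0% = DMSO wells and 100% = digitonin-killed cells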). Conditions: HepG2 viability, 24-48 h, at 10 µM, hits give high values.
The target in test [3] is L-lactate dehydrogenase (Plasmodium falciparum (isolate CDC / Honduras)) (UniProt Q27743). Description: PfLDH activity inhibition – cell lysate, 3D7 strain, counter-screen for P. falciparum growth inhibition project (AID 2304).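 Also: 0% = vehicle and 100% = reference inhibitor.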 The conditions noted are these: P. falciparum 3D7 crude extract, LDH APAD/NBT absorbance; at 2 µM; hits give high values. In general terms: The purpose of a counterscreen is to sort out artefacts and off-target activity.

A short description of test [4]: inhibition of 3D7 malaria parasite growth – strain 3D7 (AID 2306).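 Also: 0% = DMSO wells and 100% = chloroquine plus artemisinin control wells.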 The conditions noted are these: P. falciparum 3D7 erythrocytic growth, LDH absorbance, 72 h; at 2 µM; hits give high values.
Test [5] addresses Calcium-dependent protein kinase 1 (Plasmodium falciparum (isolate 3D7)) (UniProt P62344). The test is described as follows: PfCDPK1 kinase inhibitors, biochemical, TCAMS library (AID 1159585; cut-off not given, nearly all actives have IC50 up to about 0.98 µM;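 also: inhibitors leave more ATP so luminescence rises with inhibition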). Conditions: recombinant PfCDPK1, Kinase-Glo ATP depletion luminescence. On the technique in general: In Kinase-Glo more light means more ATP remaining.
Test [6] has as its target Plasmodium falciparum protein kinase 6 (PK6, PF3D7_1337100) (UniProt Q8IDW1). Description: PfPK6 kinase inhibitors, biochemical, TCAMS library (AID 1159586). The conditions noted are these: recombinant PfPK6, Kinase-Glo ATP depletion luminescence.
The target in test [7] is Protein kinase 7 (PK7), Plasmodium falciparum 3D7 (PF3D7_0213400) (UniProt Q7YTF7). The test is described as follows: inhibition of Plasmodium PK7 catalytic activity – biochemical, TCAMS antimalarial set, Kinase-Glo luminescence (AID 1159587). The conditions noted are these: recombinant PfPK7, Kinase-Glo ATP depletion luminescence.
For test [8], the target named is Calcium-dependent protein kinase 4 (Plasmodium falciparum (isolate 3D7)) (UniProt Q8IBS5). The test is described as follows: PfCDPK4 kinase inhibitors, biochemical, TCAMS library (AID 1159588; cut-off not given, nearly all actives have IC50 up to about 0.91 µM). The conditions noted are these: recombinant PfCDPK4, Kinase-Glo ATP depletion luminescence.

A number with no mark means an inactive call. For part of these data: Results with a measured potency or affinity are listed apart. Calls of active or inactive are those of the source. Unless noted, no rule for the calls is given here.

One may read the inhibition as the change of the read-out against control, counted positive when it falls.

Protein kinase 7 (PK7), Plasmodium falciparum 3D7 (PF3D7_0213400), sequence (Q7YTF7 1-343): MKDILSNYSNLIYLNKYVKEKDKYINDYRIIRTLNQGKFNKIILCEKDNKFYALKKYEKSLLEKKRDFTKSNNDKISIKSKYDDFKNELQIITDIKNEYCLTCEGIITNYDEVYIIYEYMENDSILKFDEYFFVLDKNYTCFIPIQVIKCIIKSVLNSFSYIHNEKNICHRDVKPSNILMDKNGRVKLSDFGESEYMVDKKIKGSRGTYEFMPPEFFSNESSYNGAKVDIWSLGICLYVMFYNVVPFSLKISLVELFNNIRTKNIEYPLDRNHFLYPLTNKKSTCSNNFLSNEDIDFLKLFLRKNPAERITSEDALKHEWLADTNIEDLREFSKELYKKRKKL
L-lactate dehydrogenase (Plasmodium falciparum (isolate CDC / Honduras)), sequence (Q27743 whole entry, looked up): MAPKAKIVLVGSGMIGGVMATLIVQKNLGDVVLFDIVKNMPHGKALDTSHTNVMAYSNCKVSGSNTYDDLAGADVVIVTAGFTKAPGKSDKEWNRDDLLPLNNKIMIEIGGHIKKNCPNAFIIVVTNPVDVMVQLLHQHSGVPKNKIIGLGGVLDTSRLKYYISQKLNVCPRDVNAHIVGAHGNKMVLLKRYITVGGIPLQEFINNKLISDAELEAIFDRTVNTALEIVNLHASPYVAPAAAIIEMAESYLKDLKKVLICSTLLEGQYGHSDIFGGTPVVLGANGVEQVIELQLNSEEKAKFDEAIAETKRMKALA
Calcium-dependent protein kinase 4 (Plasmodium falciparum (isolate 3D7)), sequence (Q8IBS5 whole entry, looked up): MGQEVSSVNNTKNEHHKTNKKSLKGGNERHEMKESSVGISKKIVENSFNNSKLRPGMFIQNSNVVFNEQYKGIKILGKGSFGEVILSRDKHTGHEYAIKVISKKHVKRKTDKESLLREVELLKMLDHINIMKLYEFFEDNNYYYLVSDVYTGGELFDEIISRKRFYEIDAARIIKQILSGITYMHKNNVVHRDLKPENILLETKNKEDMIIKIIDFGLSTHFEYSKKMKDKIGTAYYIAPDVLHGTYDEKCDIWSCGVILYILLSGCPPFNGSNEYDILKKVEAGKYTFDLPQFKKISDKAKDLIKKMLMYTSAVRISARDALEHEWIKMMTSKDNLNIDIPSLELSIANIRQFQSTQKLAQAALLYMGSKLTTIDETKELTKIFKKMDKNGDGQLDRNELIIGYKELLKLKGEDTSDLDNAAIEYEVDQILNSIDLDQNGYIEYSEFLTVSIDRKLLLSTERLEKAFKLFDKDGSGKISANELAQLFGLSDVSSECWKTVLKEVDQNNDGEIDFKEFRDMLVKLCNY
Plasmodium falciparum protein kinase 6 (PK6, PF3D7_1337100), sequence (Q8IDW1 1-305): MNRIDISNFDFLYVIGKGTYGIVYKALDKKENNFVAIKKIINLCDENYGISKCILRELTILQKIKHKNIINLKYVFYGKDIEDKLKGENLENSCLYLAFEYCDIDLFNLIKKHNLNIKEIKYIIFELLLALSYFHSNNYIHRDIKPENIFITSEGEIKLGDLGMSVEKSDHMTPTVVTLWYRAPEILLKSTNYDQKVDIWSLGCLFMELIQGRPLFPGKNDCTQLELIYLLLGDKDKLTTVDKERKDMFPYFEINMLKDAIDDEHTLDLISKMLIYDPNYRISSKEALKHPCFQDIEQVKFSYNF
Calcium-dependent protein kinase 1 (Plasmodium falciparum (isolate 3D7)), sequence (P62344 whole entry, looked up): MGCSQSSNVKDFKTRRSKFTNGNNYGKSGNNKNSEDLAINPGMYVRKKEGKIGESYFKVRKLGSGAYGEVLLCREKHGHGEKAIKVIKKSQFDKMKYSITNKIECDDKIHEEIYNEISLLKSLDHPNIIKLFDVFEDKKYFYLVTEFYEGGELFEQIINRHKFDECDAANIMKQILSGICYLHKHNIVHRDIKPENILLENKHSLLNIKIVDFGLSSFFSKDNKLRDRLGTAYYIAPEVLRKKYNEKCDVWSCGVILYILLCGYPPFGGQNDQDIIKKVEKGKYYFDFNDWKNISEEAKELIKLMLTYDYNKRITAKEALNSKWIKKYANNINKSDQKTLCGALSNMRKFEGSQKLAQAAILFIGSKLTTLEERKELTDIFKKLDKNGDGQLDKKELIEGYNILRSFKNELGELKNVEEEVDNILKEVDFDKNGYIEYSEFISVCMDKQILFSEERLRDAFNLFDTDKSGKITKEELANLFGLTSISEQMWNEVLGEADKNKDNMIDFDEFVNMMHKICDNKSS

Consider `O=C(Nc1ccc(CN2CCOCC2)cc1)c1ccc(-c2ccc(Br)cc2)o1`, for which the growth inhibition in test [1] was -4%; in test [4], 92% (active). Further, the figures for the inhibition in test [2] and in test [3] were 3% and -2%, respectively. In addition, the outcome in test [5], in test [6], in test [7] and in test [8] was inactive.
Consider `O=[N+]([O-])c1ccccc1C=NNc1ccnc2ccccc12`, for which the results for the growth inhibition in test [1] and in test [4] were 98% (active) and 101% (active), respectively. The inhibition in test [2] is 3%; in test [3] it was 2%. Besides, the outcome in test [5], in test [6], in test [7] and in test [8] was inactive.
Take `C(=Cc1ccccc1)C=NNc1ccnc2ccccc12`: the growth inhibition in test [1] and in test [4] was 100% (active) each time. Also, the inhibition is 24% in test [2] and 5% in test [3]. Further, the result in test [5], in test [6], in test [7] and in test [8] was inactive.
With `CCOc1ccc(-c2n[nH]c(C(F)(F)F)c2-c2ccccc2OC)c(O)c1`, the figures for the growth inhibition in test [1] and in test [4] were 12% and 86% (active), respectively. Moreover, the inhibition in test [2] was 22%; in test [3], -5%. Besides, the outcome in test [5], in test [6], in test [7] and in test [8] was inactive.
For `NC(=O)c1ccc(NCC(=O)Nc2cccc(-c3cccc(-c4nc5ccc(F)cc5[nH]4)c3)c2)cc1`, the growth inhibition in test [1] is 32%; in test [4] it was 97% (active). Further, the inhibition in test [2] is 15%; in test [3], -3%. Further, the outcome in test [5], in test [6], in test [7] and in test [8] was inactive.
Take `COc1ccc(-c2cnc(N)nc2N)cc1Cl`: the results for the growth inhibition in test [1] and in test [4] were 1% and 84% (active), respectively. In addition, the inhibition in test [3] is 4%. Also, the outcome in test [5], in test [6], in test [7] and in test [8] was inactive.
Consider `CCc1sc(N2CCN(C)CC2)nc1C(=O)NCCc1ccc(Cl)c(Cl)c1`, for which the growth inhibition in test [1] was 49%; in test [4] it was 92% (active). The inhibition in test [2] and in test [3] was 5% each time. In addition, the outcome in test [5], in test [6], in test [7] and in test [8] was inactive.
For `O=C(/C=C/c1ccccc1O)N1CCC(CCN2CCC(c3c[nH]c4ccccc34)CC2)CC1`, the growth inhibition in test [1] was 15%; in test [4], 100% (active). For the same compound, the inhibition is 46% in test [2] and -1% in test [3]. The outcome in test [5], in test [6], in test [7] and in test [8] was inactive.
Take `Oc1ccc2[nH]c(-c3cccc(F)c3)nc2c1CN1CCC(N2CCCC2)CC1`: the results for the growth inhibition in test [1] and in test [4] were 54% (active) and 100% (active), respectively. In addition, the inhibition was 0% in test [2] and -6% in test [3]. Moreover, the outcome in test [5], in test [6], in test [7] and in test [8] was inactive.
As for `CCCCCCCN(Cc1ccc(OC(C)(C)C(=O)OCC)cc1)C(=O)Cc1ccc(F)cc1F`, the results for the growth inhibition in test [1] and in test [4] were 95% (active) and 93% (active), respectively. Further, in test [3], the inhibition is -3%. In addition, the outcome in test [5], in test [6], in test [7] and in test [8] was inactive.
With `O=C1[C@H]2C(c3ccc(Cl)c(Cl)c3)N3CC(OCc4ccccc4)CC3(C(=O)O)[C@H]2C(=O)N1c1ccc(Br)cc1` (stereo not given in full), the figures for the growth inhibition in test [1] and in test [4] were 86% (active) and 104% (active), respectively. The values for the inhibition in test [2] and in test [3] were 14% and 2%, respectively. In addition, the outcome in test [5], in test [6], in test [7] and in test [8] was inactive.
As to `O=C(Nc1ccc2c(c1)CN(Cc1ccc(N3CCCC3)o1)CCC2)c1cncs1`, the figures for the growth inhibition in test [1] and in test [4] were 37% and 84% (active), respectively. For the same compound, the results for the inhibition in test [2] and in test [3] were 15% and -2%, respectively. For the same compound, the outcome in test [5], in test [6], in test [7] and in test [8] was inactive.
For the compound `CCCCCCCc1c(C)[nH]c2ccc(F)cc2c1=O`, the growth inhibition was 96% (active) in test [1] and 98% (active) in test [4]. Moreover, the inhibition in test [3] was -5%. The outcome in test [5], in test [6], in test [7] and in test [8] was inactive.
Turning to `CCN(CC)CCCN(CCCN(CC)CC)c1cc(C)nc(Nc2ccc(Br)cc2)n1`, the growth inhibition in test [1] is 40%; in test [4] it was 101% (active). In test [3], the inhibition was 6%. For the same compound, the result in test [5], in test [6], in test [7] and in test [8] was inactive.
With `Nc1nc(N)c2cc(Cc3ccccc3Cl)cnc2n1`, the growth inhibition is -2% in test [1] and 93% (active) in test [4]. The inhibition in test [3] was 4%. In addition, the outcome in test [5], in test [6], in test [7] and in test [8] was inactive.
As to `CN(C)C(=S)N=Nc1c(O)[nH]c2ccccc12`, the growth inhibition was 96% (active) in test [1] and 95% (active) in test [4]. In addition, the inhibition in test [3] was 2%. The outcome in test [5], in test [6], in test [7] and in test [8] was inactive.
As for `NC(N)=NC(=O)Nc1cc(Br)c(Cl)c(C(F)(F)F)c1`, the values for the growth inhibition in test [1] and in test [4] were 91% (active) and 101% (active), respectively. In addition, the inhibition in test [3] is 0%. Moreover, the result in test [5], in test [6], in test [7] and in test [8] was inactive.
Take `Cc1cccc(Cn2ccc3c4c(N)nc(N)nc4ccc32)c1`: the values for the growth inhibition in test [1] and in test [4] were 98% (active) and 95% (active), respectively. In test [3], the inhibition is 1%. Also, the outcome in test [5], in test [6], in test [7] and in test [8] was inactive.
Consider `CCCOc1cc2c(cc1OCCC)C(C=Cc1ccc(Cl)cc1Cl)=NC(C)C2` (stereo not given), for which the growth inhibition was 75% (active) in test [1] and 90% (active) in test [4]. In addition, the inhibition in test [3] was -5%. The result in test [5], in test [6], in test [7] and in test [8] was inactive.
Regarding `CCc1ccc(Cc2cnc3nc(N)nc(N)c3c2C)cc1CC`, the growth inhibition in test [1] is -1%; in test [4] it was 97% (active). Moreover, in test [3], the inhibition was 6%. The outcome in test [5], in test [6], in test [7] and in test [8] was inactive.
